Experimental data: PubChem BioAssay (Tox21)
Results filed as inconclusive are left out. The source made the active and inactive calls. Unless noted, calls come from the whole dose curve; as a rule, active = well fitted curve in the direction sought with a large enough effect in the repeat runs; inconclusive = weak or mixed curves; inactive = no such curve, though single readings can be large; an effect the other way counts as inactive or inconclusive.

What was measured:
[1] = qHTS assay for small molecule agonists of the p53 signaling pathway (AID 651631; calls by dose curve; note: nearly all actives have a fitted effect of over 15% in size)
Summary of the method: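 Beta-lactamase reporter activity under p53 response elements was quantified in HCT-116 cells by FRET fluorescence, following 16 h incubation with test compounds at 37 °C and 2 h substrate development at room temperature.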

[2] = qHTS assay for small molecules that induce genotoxicity in human embryonic kidney cells expressing luciferase-tagged ATAD5 (AID 651632); note: nearly all actives have a fitted effect of over 15% in size
Summary of the method: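 Cells were seeded at 2,000 per well, dosed with compound, and incubated 16 hr at 37C in 5% CO2. Luciferase activity was then quantified after a 30 min room-temperature incubation with Amplite.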

[3] = qHTS assay for small molecule agonists of the p53 signaling pathway - cell viability (AID 651633; calls by dose curve;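 note: p53RE-bla HCT reporter cells with a stable beta-lactamase p53 reporter; series mostly up to about 83 µM; nearly all actives have a fitted effect of over 30% in size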)
Summary of the method: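 p53RE-bla cells were treated with compound for 16 hours at 37 C. Cytotoxicity was then measured as CellTiter-Glo luminescence after 30 min at room temperature.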

[4] = qHTS assay for small molecules that induce genotoxicity in human embryonic kidney cells expressing luciferase-tagged ATAD5 - cell viability (AID 651634; calls by dose curve; note: nearly all actives have a fitted effect of over 25% in size)
Summary of the method: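 Cells (HEK293T, luciferase-tagged ATAD5) are seeded at 2,000 per well, dosed with compound or DMSO vehicle, and incubated 15.5 hr at 37C and 5% CO2. CellTiter-Fluor is added for 30 min before fluorescence is measured.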

[5] = qHTS assay for small molecule disruptors of the mitochondrial membrane potential - cell viability (AID 720634; calls by dose curve;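 note: human HepG2 liver cancer cells; series mostly up to about 83 µM; nearly all actives have a fitted effect of over 20% in size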)
Summary of the method: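 Cytotoxicity was measured by ATP quantitation in HepG2 wells that had first been treated with compound for 1 hr and stained with m-MPI dye; CellTiter-Glo incubation was 30 min at room temperature.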

[6] = qHTS assay for small molecule disruptors of the mitochondrial membrane potential (AID 720635)
Summary of the method: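 HepG2 cells exposed to compound 1 hr at 37C, then Mito-MPS dye 30 min. Ratio read of aggregate (540/590 nm) versus monomer (490/535 nm) fluorescence.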

[7] = qHTS assay to test for compound auto fluorescence at 590 nm (red) in HepG2 cells (AID 720674)
Summary of the method: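 Fluorescence at 590 nm emission following 540 nm excitation was recorded from HepG2 wells one hour after compound transfer, with DMSO-only wells as vehicle and Rose Bengal sodium equivalency as the scale.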

[8] = qHTS assay to test for compound auto fluorescence at 535 nm (green) in HepG2 cells (AID 720675)
[9] = qHTS assay to test for compound auto fluorescence at 460 nm (blue) in HEK293 cells (AID 720678)
Summary of the method: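 Auto fluorescence in the blue band was quantified as triamterene equivalency. HEK293 cells were seeded at 2,000/well, dosed after a 4-5 hr attachment, and kept overnight at 37C before the 405/460 nm reading.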

[10] = qHTS assay to test for compound auto fluorescence at 590 nm (red) in HEK293 cells (AID 720679)
Summary of the method: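 Autofluorescence equivalency to Rose Bengal sodium, 540/590nm, in HEK293 cells exposed overnight to 23 nL compound per well.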

[11] = qHTS assay to test for compound auto fluorescence at 535 nm (green) in HEK293 cells (AID 720680)
[12] = qHTS assay to test for compound auto fluorescence at 460 nm (blue) in HEK293 cell free culture (AID 720681)
Summary of the method: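 Compounds were added to cell-free DMEM with 10% FBS and fluorescence read directly. The blue channel used 405 nm excitation and 460 nm emission, with triamterene as the reference fluorophore.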

[13] = qHTS assay to test for compound auto fluorescence at 535 nm (green) in HEK293 cell free culture (AID 720682)
Summary of the method: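 Each library compound, or DMSO control, is added by pintool to medium alone, comprising DMEM and 10% FBS. Emission at 535 nm following 485 nm excitation is quantified against fluorescein.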

[14] = qHTS assay to test for compound auto fluorescence at 590 nm (red) in HEK293 cell free culture (AID 720683)
Summary of the method: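 Cell-free wells of DMEM with 10% FBS received compound, and intrinsic fluorescence was read at excitation/emission 540/590 nm. Values expressed as equivalence to Rose Bengal sodium.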

[15] = qHTS assay to test for compound auto fluorescence at 590 nm (red) in HepG2 cell free culture (AID 720684)
Summary of the method: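 Auto fluorescence equivalency versus Rose Bengal sodium, red channel Ex/Em 540/590 nm; compounds in cell-free MEM/10% FBS; DMSO vehicle control.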

[16] = qHTS assay to test for compound auto fluorescence at 460 nm (blue) in HepG2 cell free culture (AID 720685)
Summary of the method: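 Cell-free plates of MEM plus 10% FBS received 23 nL compound or DMSO vehicle; blue-channel (405/460 nm) intensity scored against triamterene as reference fluorophore.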

[17] = qHTS assay to test for compound auto fluorescence at 535 nm (green) in HepG2 cell free culture (AID 720686)
[18] = qHTS assay to test for compound auto fluorescence at 460 nm (blue) in HepG2 cells (AID 720687)
Summary of the method: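 HepG2 cells in MEM with 10% FBS, attached overnight at 37 C, were exposed to compound or DMSO for 1 hr at 37 C, 5% CO2. Blue fluorescence was read at 405/460 nm, with triamterene as reference fluorophore.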

[19] = biological target: Glucocorticoid receptor (Homo sapiens) (UniProt P04150); experiment: qHTS assay to identify small molecule agonists of the glucocorticoid receptor (GR) signaling pathway (AID 720691; active = well fitted activation curve with a large enough effect in the signal ratio in the repeat runs, not every such curve was filed as active; the % refers to the signal ratio)
Glucocorticoid receptor (Homo sapiens), sequence (P04150 whole entry, looked up): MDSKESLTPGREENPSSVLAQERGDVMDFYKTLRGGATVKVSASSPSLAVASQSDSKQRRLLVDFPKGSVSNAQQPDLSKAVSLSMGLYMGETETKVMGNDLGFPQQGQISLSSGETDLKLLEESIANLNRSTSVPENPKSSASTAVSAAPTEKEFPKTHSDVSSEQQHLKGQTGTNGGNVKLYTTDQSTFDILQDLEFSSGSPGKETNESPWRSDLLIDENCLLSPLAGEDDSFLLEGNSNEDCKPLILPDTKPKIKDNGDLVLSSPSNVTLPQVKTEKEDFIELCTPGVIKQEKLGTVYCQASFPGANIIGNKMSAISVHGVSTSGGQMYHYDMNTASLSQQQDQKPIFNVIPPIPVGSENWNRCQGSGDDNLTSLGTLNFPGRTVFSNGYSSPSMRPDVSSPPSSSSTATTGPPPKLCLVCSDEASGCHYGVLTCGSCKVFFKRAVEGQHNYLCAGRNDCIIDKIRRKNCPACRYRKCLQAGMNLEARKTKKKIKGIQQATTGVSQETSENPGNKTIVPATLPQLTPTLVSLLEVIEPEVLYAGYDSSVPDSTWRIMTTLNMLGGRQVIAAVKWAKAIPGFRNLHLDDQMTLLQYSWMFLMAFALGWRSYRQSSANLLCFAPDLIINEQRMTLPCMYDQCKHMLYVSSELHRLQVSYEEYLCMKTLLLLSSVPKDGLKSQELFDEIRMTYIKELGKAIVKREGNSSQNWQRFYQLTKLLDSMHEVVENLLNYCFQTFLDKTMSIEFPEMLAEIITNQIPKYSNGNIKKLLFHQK
Summary of the method: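 Steps: seed GR-bla HeLa cells, incubate 4 h at 37 C/5% CO2; pin-transfer DMSO-dissolved compounds; incubate 18 h at 37 C; add LiveBLAzer B/G FRET substrate; after 2 h at room temperature, measure fluorescence.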

[20] = biological target: Glucocorticoid receptor (Homo sapiens) (UniProt P04150); experiment: qHTS assay to identify small molecule antagonists of the glucocorticoid receptor (GR) signaling pathway (AID 720692; active = well fitted inhibition curve with a large enough effect in the signal ratio in the repeat runs, not every such curve was filed as active; the % refers to the signal ratio)
Summary of the method: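 Antagonism was scored as loss of dexamethasone-driven (5 nM final) reporter signal in HeLa cells bearing a glucocorticoid response element–beta-lactamase construct, after 18 h compound exposure at 37 C and 2 h FRET substrate loading.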
% is set by controls: 0 for no effect and ±100 for the full control effect.

CC(C)(C)C(=O)C(=O)O
inactive: Potency [1] | Potency [2] | Potency [3] | Potency [4] | Potency [5] | Potency [6] | outcome [7] | outcome [8] | Potency [9] | outcome [10] | outcome [11] | Potency [12] | outcome [13] | outcome [14] | outcome [15] | Potency [16] | outcome [17] | Potency [18] | Potency [19] | Potency [20]

C=C(C)C(=O)OCCCCCCCCCCCCC
inactive: Potency [1] | Potency [2] | Potency [3] | Potency [4] | Potency [5] | Potency [6] | outcome [7] | outcome [8] | Potency [9] | outcome [10] | outcome [11] | Potency [12] | outcome [13] | outcome [14] | outcome [15] | Potency [16] | outcome [17] | Potency [18]

NCCNCCO
inactive: Potency [1] | Potency [2] | Potency [3] | Potency [4] | Potency [5] | Potency [6] | outcome [7] | outcome [8] | Potency [9] | outcome [10] | outcome [11] | Potency [12] | outcome [13] | outcome [14] | outcome [15] | Potency [16] | Potency [18] | Potency [19] | Potency [20]

Nc1ncnc2c1ncn2[C@H]1CC[C@@H](CO)O1
inactive: Potency [1] | Potency [2] | Potency [3] | Potency [4] | Potency [5] | Potency [6] | outcome [7] | outcome [8] | Potency [9] | outcome [10] | outcome [11] | Potency [12] | outcome [13] | outcome [14] | outcome [15] | Potency [16] | outcome [17] | Potency [18]

O=c1[nH]ncc2ccccc12
inactive: Potency [1] | Potency [2] | Potency [3] | Potency [4] | Potency [5] | Potency [6] | outcome [7] | outcome [8] | outcome [10] | outcome [11] | Potency [12] | outcome [13] | outcome [14] | outcome [15] | Potency [16] | Potency [18] | Potency [19] | Potency [20]

CC(=O)OCC[N+](C)(C)C
inactive: Potency [1] | Potency [2] | Potency [3] | Potency [4] | Potency [5] | Potency [6] | outcome [7] | outcome [8] | Potency [9] | outcome [10] | outcome [11] | Potency [12] | outcome [13] | outcome [14] | outcome [15] | Potency [16] | outcome [17] | Potency [19] | Potency [20]

O=C(O)C[C@H](NC(=O)OCc1ccccc1)C(=O)O
inactive: Potency [1] | Potency [2] | Potency [3] | Potency [4] | Potency [5] | Potency [6] | outcome [7] | outcome [8] | Potency [9] | outcome [10] | outcome [11] | Potency [12] | outcome [13] | outcome [14] | Potency [16] | outcome [17] | Potency [18] | Potency [19]

CCCCCCCCCI
inactive: Potency [1] | Potency [2] | Potency [3] | Potency [4] | Potency [5] | Potency [6] | outcome [7] | outcome [8] | Potency [9] | outcome [10] | outcome [11] | Potency [12] | outcome [13] | outcome [14] | outcome [15] | Potency [16] | outcome [17] | Potency [18] | Potency [19]

O=C(O)CCC(=O)C(=O)O
inactive: Potency [1] | Potency [2] | Potency [3] | Potency [4] | Potency [5] | Potency [6] | outcome [7] | outcome [8] | Potency [9] | outcome [10] | outcome [11] | Potency [12] | outcome [13] | outcome [14] | Potency [16] | outcome [17] | Potency [18] | Potency [19] | Potency [20]

C=C1c2cccc(O)c2C(O)=C2C(=O)[C@]3(O)C(O)=C(C(N)=O)C(=O)[C@@H](N(C)C)[C@@H]3[C@@H](O)[C@H]12
inactive: Potency [1] | Potency [2] | Potency [3] | Potency [4] | Potency [5] | Potency [6] | fluorescence, relative to Rose Bengal [7] -0.284% [at 18.6 µM] | fluorescence, % of fluorescein control [8] -0.0181% [at 18.6 µM] | fluorescence, % of triamterene [9] 1.67% [at 18.6 µM] | fluorescence, % of fluorescent control [10] 0.604% [at 18.6 µM] | fluorescence, % of fluorescein [11] 0.0422% [at 18.6 µM] | fluorescence, % of fluorescent control [12] 1.43% [at 18.6 µM] | activity change [13] -0.0974% [at 18.6 µM] | fluorescence, % of fluorescent control [14] 0.464% [at 18.6 µM] | fluorescence, % of fluorescent control [16] 1.61% [at 18.6 µM] | fluorescence, % of fluorescent control [18] 1.19% [at 18.6 µM] | Potency [19] | Potency [20]

O=C1c2ccccc2C(=O)C1c1ccc(Br)cc1
inactive: Potency [1] | Potency [2] | Potency [3] | Potency [4] | Potency [5] | Potency [6] | outcome [7] | outcome [8] | outcome [10] | outcome [11] | Potency [12] | outcome [13] | outcome [14] | outcome [15] | Potency [16] | outcome [17] | Potency [18]

CO[C@]1(NC(=O)CSC(F)F)C(=O)N2C(C(=O)O)=C(CSc3nnnn3CCO)CO[C@H]21
inactive: Potency [1] | Potency [2] | Potency [3] | Potency [4] | Potency [5] | Potency [6] | outcome [7] | outcome [8] | Potency [9] | outcome [10] | outcome [11] | Potency [12] | outcome [13] | outcome [14] | outcome [15] | Potency [16] | outcome [17] | Potency [18] | Potency [19] | Potency [20]

CCCCCCC(C)(C)C(=O)O
inactive: Potency [1] | Potency [2] | Potency [3] | Potency [4] | Potency [5] | Potency [6] | outcome [7] | outcome [8] | Potency [9] | outcome [10] | outcome [11] | Potency [12] | outcome [13] | outcome [14] | outcome [15] | Potency [16] | outcome [17] | Potency [19] | Potency [20]

Cc1cc(C)cc(N)c1
inactive: Potency [1] | Potency [2] | Potency [3] | Potency [4] | Potency [5] | Potency [6] | outcome [7] | outcome [8] | Potency [9] | outcome [10] | outcome [11] | Potency [12] | outcome [13] | outcome [14] | outcome [15] | Potency [16] | outcome [17] | Potency [19] | Potency [20]
